Assay [1] can be described thus: qHTS assay to identify small molecule antagonists of the glucocorticoid receptor (GR) signaling pathway - cell viability counter screen (AID 720693). Further: nearly all actives have a fitted effect of over 55% in size. On the technique in general: Quantitative high-throughput screening tests each substance at several concentrations.
Assay [2] is described as follows: qHTS assay for identifying genotoxic compounds that show differential cytotoxicity against isogenic chicken DT40 cell lines with known DNA damage response pathways - wild type cell line (AID 743012). Further: nearly all actives have a fitted effect of over 60% in size. Further: potency means the concentration at half of the fitted maximal effect. The essentials: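 300 wt DT40 cells/well; cpd (DMSO) pintool-transferred after ~0.5 h at 37 C/5% CO2; 40 h incubation; CellTiter-Glo added, 30 min RT; luminescence read.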

The nature of assay [3]: qHTS assay for identifying genotoxic compounds that show differential cytotoxicity against isogenic chicken DT40 cell lines with known DNA damage response pathways - Rev3 mutant cell line (AID 743014). Further: nearly all actives have a fitted effect of over 55% in size. Further: potency means the concentration at half of the fitted maximal effect.
Assay [4] is described as follows: qHTS assay for identifying genotoxic compounds that show differential cytotoxicity against isogenic chicken DT40 cell lines with known DNA damage response pathways - Rad54/Ku70 mutant cell line (AID 743015). Further: nearly all actives have a fitted effect of over 60% in size. Further: potency means the concentration at half of the fitted maximal effect.
A short description of assay [5]: qHTS assay to identify small molecule antagonists of the androgen receptor (AR) signaling pathway - cell viability counter screen (AID 743033; further: nearly all actives have a fitted effect of over 45% in size; further: potency means the concentration at half of the fitted maximal effect).
In assay [6] the target is Androgen receptor (Homo sapiens) (UniProt P10275). The experiment in a line: qHTS assay to identify small molecule antagonists of the androgen receptor (AR) signaling pathway (AID 743035; active means well fitted inhibition curve with a large enough effect in the signal ratio in the repeat runs, not every such curve was filed as active; the % refers to the signal ratio). Summed up: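 In this cell-based reporter screen, compounds were tested in concentration series against R1881-activated HEK293 cells expressing beta-lactamase under UAS control; after 16 h at 37C, FRET substrate was added and fluorescence read 2 h later.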

Assay [7] shares this target. The experiment in a line: qHTS assay to identify small molecule agonists of the androgen receptor (AR) signaling pathway (AID 743036; active means well fitted activation curve with a large enough effect in the signal ratio in the repeat runs, with a control signal flat, not every such curve was filed as active; the % refers to the signal ratio). The essentials: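 Reporter line: GeneBLAzer AR-UAS-bla-GripTite (HEK293). Steps: plate cells, 4 h rest, add compounds, 16 h at 37C, add LiveBLAzer B/G substrate, 2 h at RT, read fluorescence.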
For assay [8] the target is unchanged. As to the kind of experiment: qHTS assay to identify small molecule agonists of the androgen receptor (AR) signaling pathway using the MDA cell line (AID 743040; further: nearly all actives have a fitted effect of over 20% in size). The essentials: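 Agonist activity is measured as luciferase luminescence in human MDA-kb2 cells whose MMTV reporter responds to both AR and GR. Compounds in DMSO incubate 16 h at 37C, 0% CO2, and ONE-Glo is read after 30 min.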

The nature of assay [9]: qHTS assay to identify small molecule antagonists of the androgen receptor (AR) signaling pathway using the MDA cell line - cell viability counter screen (AID 743041; further: nearly all actives have a fitted effect of over 45% in size). The essentials:
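qHTS viability read-out; MDA-kb2 AR-luc; R1881-stimulated; 16 h exposure at 37C, 0% CO2; CellTiter-Fluor, 30 min; fluorescence intensity.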

Assay [10] has as its target Androgen receptor (Homo sapiens) (UniProt P10275). As to the kind of experiment: qHTS assay to identify small molecule antagonists of the androgen receptor (AR) signaling pathway using the MDA cell line (AID 743042; further: nearly all actives have a fitted effect of over 55% in size; further: potency means the concentration at half of the fitted maximal effect). The essentials:
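MDA-kb2 cells (human breast carcinoma, stably carrying an MMTV-luciferase reporter responsive to AR and GR) were plated at 3,000 cells/well and preincubated 5 hr at 37C, then given compound plus R1881 agonist for 16 h. ONE-Glo luminescence was read.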

Assay [11] in a line: qHTS assay to identify small molecule antagonists of the thyroid receptor (TR) signaling pathway - cell viability counter screen (AID 743064). Further: nearly all actives have a fitted effect of over 50% in size. Further: potency means the concentration at half of the fitted maximal effect. The essentials:
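Plate GH3.TRE-Luc cells; incubate 4 h at 37 °C; add compound, then T3 to 1 nM final; incubate 23.5 h; add CellTiter-Fluor; incubate 30 min at 37 °C, 5% CO2; read fluorescence.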

Assay [12] in a line: qHTS assay to identify small molecule antagonists of the thyroid receptor (TR) signaling pathway (AID 743065). Further: nearly all actives have a fitted effect of over 55% in size. Further: potency means the concentration at half of the fitted maximal effect. The essentials:
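GH3.TRE-Luc rat pituitary cells carrying two TR response elements driving luciferase were plated for 4 h, given compound plus 1 nM T3 (final), and incubated 23.5 h at 37 C. ONE-Glo luminescence measured reporter inhibition; CellTiter-Fluor fluorescence tracked cytotoxicity.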

For assay [13], the system named is thyroid hormone receptor (rat, GH3 cells). As to the kind of experiment: qHTS assay to identify small molecule agonists of the thyroid receptor (TR) signaling pathway (AID 743066; calls by dose curve).
In assay [14] the target is Estrogen receptor (Homo sapiens) (UniProt P03372). The experiment in a line: qHTS assay to identify small molecule antagonists of the estrogen receptor alpha (ER-alpha) signaling pathway (AID 743069; active means well fitted curve in the direction sought with a large enough effect in the signal ratio in the repeat runs, not every such curve was filed as active; the % refers to the signal ratio). Summed up: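 Screening used a UAS-driven beta-lactamase reporter integrated into HEK293 cells expressing ER-alpha, stimulated with 17beta-estradiol alongside test compounds over 18 hr at 37C; signal came from LiveBLAzer B/G FRET fluorescence.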

Assay [15] is described as follows: qHTS assay to identify small molecule antagonists of the estrogen receptor alpha (ER-alpha) signaling pathway - cell viability counter screen (AID 743074; calls by dose curve; further: nearly all actives have a fitted effect of over 45% in size).
Assay [16] addresses Estrogen receptor (Homo sapiens) (UniProt P03372). As to the kind of experiment: qHTS assay to identify small molecule agonists of the estrogen receptor alpha (ER-alpha) signaling pathway (AID 743075; calls by dose curve).
Assay [17] shares this target. The experiment in a line: qHTS assay to identify small molecule agonists of the estrogen receptor alpha (ER-alpha) signaling pathway using the BG1 cell line (AID 743079). Further: nearly all actives have a fitted effect of over 20% in size.
Assay [18] in a line: qHTS assay to identify small molecule antagonists of the estrogen receptor alpha (ER-alpha) signaling pathway using the BG1 cell line (AID 743080; calls by dose curve;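 further: BG1 cells stimulated with 17beta-estradiol alongside compound; nearly all actives have a fitted effect of over 25% in size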; further: potency means the concentration at half of the fitted maximal effect). Summed up: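 Seeding, 24 h rest, compound transfer from DMSO, 17beta-estradiol addition, 21.5 h incubation, CellTiter-Fluor (30 min, 37 C), then ONE-Glo (30 min, room temperature): this sequence was run on BG1-Luc-4E2 reporter cells.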

Assay [19] is described as follows: qHTS assay to identify small molecule antagonists of the estrogen receptor alpha (ER-alpha) signaling pathway using the BG1 cell line - cell viability counter screen (AID 743081).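 Further: compound given together with 17beta-estradiol as the ER stimulus; series mostly up to about 70 µM; nearly all actives have a fitted effect of over 45% in size.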
The next assay addresses Aromatase (Homo sapiens) (UniProt P11511). The experiment in a line: qHTS assay to identify aromatase inhibitors (AID 743083).

Inconclusive results are not listed. The source made the active and inactive calls. Unless noted, the call rests on the fitted dose curve; in most records, active means well fitted curve in the direction sought with a large enough effect in the repeat runs; inconclusive means weak or mixed curves; inactive means no such curve, though single readings can be large; an effect the other way counts as inactive or inconclusive.

Sequence of Estrogen receptor (Homo sapiens) (P03372 whole entry, looked up): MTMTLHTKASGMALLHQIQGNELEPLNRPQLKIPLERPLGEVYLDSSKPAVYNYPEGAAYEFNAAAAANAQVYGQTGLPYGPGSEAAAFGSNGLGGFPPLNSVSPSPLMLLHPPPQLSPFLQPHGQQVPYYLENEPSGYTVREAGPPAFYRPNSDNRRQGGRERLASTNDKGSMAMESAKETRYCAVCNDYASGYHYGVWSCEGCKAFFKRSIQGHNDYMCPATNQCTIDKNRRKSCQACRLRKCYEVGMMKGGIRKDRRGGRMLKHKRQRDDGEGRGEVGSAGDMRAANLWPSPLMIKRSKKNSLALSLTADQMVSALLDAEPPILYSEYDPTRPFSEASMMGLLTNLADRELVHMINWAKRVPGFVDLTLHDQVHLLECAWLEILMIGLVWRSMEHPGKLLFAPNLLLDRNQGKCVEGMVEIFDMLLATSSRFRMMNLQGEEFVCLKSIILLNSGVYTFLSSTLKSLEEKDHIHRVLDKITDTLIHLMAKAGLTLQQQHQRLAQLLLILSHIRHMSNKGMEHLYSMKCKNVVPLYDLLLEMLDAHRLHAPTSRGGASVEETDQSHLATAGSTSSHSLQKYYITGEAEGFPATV
Sequence of Aromatase (Homo sapiens) (P11511 whole entry, looked up): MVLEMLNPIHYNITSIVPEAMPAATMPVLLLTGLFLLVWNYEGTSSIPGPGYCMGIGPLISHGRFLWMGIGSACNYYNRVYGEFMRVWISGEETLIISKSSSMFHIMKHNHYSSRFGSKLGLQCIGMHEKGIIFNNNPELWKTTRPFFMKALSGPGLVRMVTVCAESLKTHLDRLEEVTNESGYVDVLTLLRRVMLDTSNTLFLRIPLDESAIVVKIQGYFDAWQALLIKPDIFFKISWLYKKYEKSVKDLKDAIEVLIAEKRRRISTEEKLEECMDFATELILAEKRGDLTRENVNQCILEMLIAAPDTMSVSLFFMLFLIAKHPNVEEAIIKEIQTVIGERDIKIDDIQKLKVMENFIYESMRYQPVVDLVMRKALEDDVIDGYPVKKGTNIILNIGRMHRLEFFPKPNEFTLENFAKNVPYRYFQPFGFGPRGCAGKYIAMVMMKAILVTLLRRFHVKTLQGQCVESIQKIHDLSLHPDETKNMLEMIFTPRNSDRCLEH
Sequence of Androgen receptor (Homo sapiens) (P10275 whole entry, looked up): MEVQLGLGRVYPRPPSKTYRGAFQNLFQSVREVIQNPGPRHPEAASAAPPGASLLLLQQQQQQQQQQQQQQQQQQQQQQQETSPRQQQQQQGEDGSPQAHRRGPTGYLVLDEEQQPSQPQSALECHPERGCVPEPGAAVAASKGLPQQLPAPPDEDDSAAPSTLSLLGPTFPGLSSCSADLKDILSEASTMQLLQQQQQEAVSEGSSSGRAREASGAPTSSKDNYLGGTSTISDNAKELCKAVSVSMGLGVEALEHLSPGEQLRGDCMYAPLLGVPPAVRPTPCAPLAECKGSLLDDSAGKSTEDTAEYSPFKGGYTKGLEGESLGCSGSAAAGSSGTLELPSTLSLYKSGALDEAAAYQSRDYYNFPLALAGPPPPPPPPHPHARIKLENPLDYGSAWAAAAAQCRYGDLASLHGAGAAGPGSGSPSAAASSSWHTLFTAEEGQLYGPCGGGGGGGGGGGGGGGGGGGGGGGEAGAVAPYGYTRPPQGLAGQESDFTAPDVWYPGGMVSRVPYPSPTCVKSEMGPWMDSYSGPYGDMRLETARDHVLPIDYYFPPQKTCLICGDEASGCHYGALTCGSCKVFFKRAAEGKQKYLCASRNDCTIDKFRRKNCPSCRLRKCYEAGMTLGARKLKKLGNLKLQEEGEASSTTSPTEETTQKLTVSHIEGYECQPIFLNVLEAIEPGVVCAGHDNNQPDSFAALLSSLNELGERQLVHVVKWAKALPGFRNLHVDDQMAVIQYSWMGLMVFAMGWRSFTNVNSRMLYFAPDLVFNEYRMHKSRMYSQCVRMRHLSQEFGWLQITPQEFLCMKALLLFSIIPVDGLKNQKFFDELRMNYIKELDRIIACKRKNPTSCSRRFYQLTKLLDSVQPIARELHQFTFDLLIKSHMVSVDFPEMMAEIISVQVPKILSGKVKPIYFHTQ

`O=C(C(Cl)(Cl)Cl)C(Cl)(Cl)Cl`: the Potency entry in [1], in assay [2], in assay [3], in [4], in [5] and in assay [6] was “inactive” each time. The Potency result in assay [8], in assay [9], in [10], in assay [11], in [12] and in assay [13] was “inactive” each time. For the same molecule, the Potency result in [14], in assay [15], in [16], in [17], in assay [18] and in assay [19] was “inactive” in each case. For the same molecule, the Potency result with Aromatase (Homo sapiens) is “inactive”. For the same molecule, the outcome in assay [7] was inactive.
With `C=COC(C)=O`, the Potency result in assay [1], in [2], in assay [3], in assay [4], in assay [5] and in assay [9] was “inactive” in each case. In addition, the Potency entry (in assay [11]; in assay [12]; in [13]; in assay [15]; in assay [19]; with Aromatase (Homo sapiens)) was “inactive” each time.
Take `CNC(C)Cc1ccccc1OC` (configuration not stated): the Potency result in assay [1], in assay [2], in [3], in assay [4], in [5] and in assay [9] was “inactive” in each case. Moreover, the Potency result in assay [11], in [12], in assay [13], in assay [14], in [15] and in assay [16] was “inactive” in each case. Further, the Potency result (in assay [17]; in assay [18]; in [19]; with Aromatase (Homo sapiens)) was “inactive” in each case.
In the case of `Cc1ccccc1C(=O)Nc1cccc(OC(C)C)c1`, the Potency result in assay [1], in assay [5], in [8], in assay [9], in assay [10] and in [11] was “inactive” each time. Further, the Potency entry in assay [13], in assay [14], in [15], in [16], in assay [17] and in assay [18] was “inactive” in each case. The Potency result (in assay [19]; with Aromatase (Homo sapiens)) was “inactive” each time. For the same molecule, the Potency in assay [2] is 48.6 µM (active); in assay [3], 30.6 µM (active); in assay [4], 48.6 µM (active).
In the case of `Cc1ccc(-c2c(Cl)nc(C#N)n2S(=O)(=O)N(C)C)cc1`, the Potency entry in assay [1], in [8] and in assay [19] was “inactive” each time. Besides, the Potency was 61.1 µM (active) in assay [2]; 61.1 µM (active) in assay [3]; 61.1 µM (active) in [4]; 43.6 µM (active) in [5]; 54.4 µM (active) in assay [10]; 54.4 µM (active) in assay [11]. Besides, the Potency was 13.7 µM (active) in [12] and 54.4 µM (active) in assay [18].
As to `Cc1ccc2ccccc2c1`, the Potency result in assay [1], in assay [2], in assay [3], in assay [4], in [5] and in assay [6] was “inactive” each time. Moreover, the Potency result in [8], in assay [9], in assay [10], in assay [11], in assay [12] and in assay [13] was “inactive” each time. The Potency result in assay [14], in [15], in assay [16], in assay [17], in assay [18] and in assay [19] was “inactive” in each case. The Potency result with Aromatase (Homo sapiens) is “inactive”. In [7], the molecule was classed as inactive.
On to `CCN(C)N=O`, for which the Potency entry in [1], in [2], in assay [3], in [4], in [5] and in [9] was “inactive” each time. The Potency entry in [11], in [12], in [13], in assay [14], in assay [15] and in [16] was “inactive” each time. Besides, the Potency entry (in [17]; in [18]; in [19]; in the assay with Aromatase (Homo sapiens)) was “inactive” throughout.
Turning to `C=CCN1CC[C@]23c4c5ccc(O)c4O[C@H]2C(=O)CC[C@@]3(O)[C@H]1C5`, the Potency entry in assay [1], in assay [2], in assay [3], in [4], in assay [5] and in [9] was “inactive” in each case. Besides, the Potency result (in assay [11]; in [12]; in [13]; in assay [15]; in assay [19]; with Aromatase (Homo sapiens)) was “inactive” throughout.
In the case of `COP(=S)(OC)Oc1cc(Cl)c(I)cc1Cl`, the Potency result in assay [1], in assay [2], in assay [3], in [4], in assay [5] and in assay [8] was “inactive” throughout. Further, the Potency result in assay [9], in assay [10], in assay [11], in assay [13], in assay [15] and in assay [19] was “inactive” in each case. The Potency result in the assay with Aromatase (Homo sapiens) was “inactive”.

Source of the values: PubChem BioAssay (Tox21).
